# Experimental data: the supplement of paper PMC8728848
# Only a selection was taken, and the strongest signals are over-represented in it overall.
# Assays:
# Test in all cases: glycan array binding signal (z-score within array); higher = stronger binding
# Conditions in all cases: glycan notation: IUPAC condensed, linker removed
# [1] = target: Fuc(a1-2)Gal(b1-3)GalNAc(a1-3)[Fuc(a1-2)]Gal(b1-4)Glc
# Procedure, shortened: (§1)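 Arrays were curated from the Consortium for Functional Glycomics database, 3228 in total, and kept only where the protein sequence was available. Binding is expressed as a within-array Z-score. This score was averaged across arrays of the same protein sequence at different concentrations or buffers and across linkers, and negative values can be read as non-binding.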
# [2] = target: Fuc(a1-2)Gal(b1-4)[Fuc(a1-3)]GlcNAc
# Procedure, shortened: as §1
# [3] = target: Fuc(a1-2)[Gal(a1-3)]Gal(b1-3)GalNAc
# Procedure, shortened: as §1
# [4] = target: Fuc(a1-2)[Gal(a1-3)]Gal(b1-3)GlcNAc(b1-2)Man(a1-3)[Fuc(a1-2)[Gal(a1-3)]Gal(b1-3)GlcNAc(b1-2)Man(a1-6)]Man(b1-4)GlcNAc(b1-4)GlcNAc
# Procedure, shortened: as §1
# [5] = target: Fuc(a1-2)[Gal(a1-3)]Gal(b1-3)GlcNAc(b1-2)Man(a1-3)[Fuc(a1-2)[Gal(a1-3)]Gal(b1-3)GlcNAc(b1-2)Man(a1-6)]Man(b1-4)GlcNAc(b1-4)[Fuc(a1-6)]GlcNAc
# Procedure, shortened: as §1
# [6] = target: Fuc(a1-2)[Gal(a1-3)]Gal(b1-4)GlcNAc(b1-2)Man(a1-3)[Fuc(a1-2)[Gal(a1-3)]Gal(b1-4)GlcNAc(b1-2)Man(a1-6)]Man(b1-4)GlcNAc(b1-4)GlcNAc
# Procedure, shortened: as §1
# [7] = target: Fuc(a1-2)[GalNAc(b1-3)]Gal
# Procedure, shortened: as §1
# [8] = target: Fuc(a1-3)[Gal(b1-4)]GlcNAc(b1-3)GalNAc
# Procedure, shortened: as §1
# [9] = target: Fuc(a1-3)[Gal(b1-4)]GlcNAc(b1-6)[Gal(b1-3)GlcNAc(b1-3)]Gal(b1-4)Glc
# Procedure, shortened: as §1
# [10] = target: Gal(a1-2)Gal
# Procedure, shortened: as §1
# [11] = target: Gal(a1-3)Fuc(a1-2)Gal(b1-4)GlcNAc(b1-3)[Gal(a1-3)Fuc(a1-2)Gal(b1-4)GlcNAc(b1-6)]GalNAc
# Procedure, shortened: as §1
# [12] = target: Gal(a1-3)Gal(b1-3)GlcNAc(b1-2)Man
# Procedure, shortened: as §1
# [13] = target: Gal(a1-3)Gal(b1-4)GlcNAc
# Procedure, shortened: as §1
# [14] = target: Gal(a1-3)Gal(b1-4)GlcNAc(b1-2)Man(a1-3)[Gal(a1-3)Gal(b1-4)GlcNAc(b1-2)Man(a1-6)]Man(b1-4)GlcNAc(b1-4)GlcNAc
# Procedure, shortened: as §1
# [15] = target: Gal(a1-3)Gal(b1-4)[Fuc(a1-3)]GlcNAc
# Procedure, shortened: as §1
# [16] = target: Gal(a1-3)[Gal(a1-4)]Gal(b1-4)GlcNAc
# Procedure, shortened: as §1
# [17] = target: Gal(a1-4)Gal(b1-3)GlcNAc(b1-2)Man(a1-3)[Gal(a1-4)Gal(b1-3)GlcNAc(b1-2)Man(a1-6)]Man(b1-4)GlcNAc(b1-4)GlcNAc
# Procedure, shortened: as §1
# [18] = target: Gal(a1-4)Gal(b1-4)GlcNAc(b1-2)Man(a1-3)[Gal(a1-4)Gal(b1-4)GlcNAc(b1-2)Man(a1-6)]Man(b1-4)GlcNAc(b1-4)GlcNAc
# Procedure, shortened: as §1
# [19] = target: Gal(a1-4)GlcNAc
# Procedure, shortened: as §1
# [20] = target: Gal(b1-3)GalNAc(a1-3)[Fuc(a1-2)]Gal(b1-4)GlcNAc
# Procedure, shortened: as §1
# [21] = target: Gal(b1-3)GlcNAc(a1-6)Gal(b1-4)GlcNAc
# Procedure, shortened: as §1
# [22] = target: Gal(b1-3)GlcNAc(b1-2)Man
# Procedure, shortened: as §1
# [23] = target: Gal(b1-3)GlcNAc(b1-2)[Gal(b1-3)GlcNAc(b1-6)]Man(a1-6)[Gal(b1-3)GlcNAc(b1-2)Man(a1-3)]Man(b1-4)GlcNAc(b1-4)GlcNAc
# Procedure, shortened: as §1
# [24] = target: Gal(b1-3)GlcNAc(b1-3)Gal(b1-4)GlcNAc
# Procedure, shortened: as §1
# [25] = target: Gal(b1-3)GlcNAc(b1-3)Gal(b1-4)GlcNAc(b1-6)[Gal(b1-3)GlcNAc(b1-3)]Gal(b1-4)Glc
# Procedure, shortened: as §1
# [26] = target: Gal(b1-3)GlcNAc(b1-3)Gal(b1-4)[Fuc(a1-3)]GlcNAc
# Procedure, shortened: as §1
# [27] = target: Gal(b1-4)GlcNAc(b1-2)Man(a1-3)[Gal(b1-4)GlcNAc(b1-2)Man(a1-6)][Gal(b1-4)GlcNAc(b1-4)]Man(b1-4)GlcNAc(b1-4)[Fuc(a1-6)]GlcNAc
# Procedure, shortened: as §1
# [28] = target: Gal(b1-4)GlcNAc(b1-2)Man(a1-3)[GlcNAc(b1-4)][Gal(b1-4)GlcNAc(b1-2)Man(a1-6)]Man(b1-4)GlcNAc(b1-4)GlcNAc
# Procedure, shortened: as §1
# [29] = target: Gal(b1-4)GlcNAc(b1-2)Man(a1-6)Man(b1-4)GlcNAc(b1-4)GlcNAc
# Procedure, shortened: as §1
# [30] = target: Gal(b1-4)GlcNAc(b1-3)Gal(b1-4)GlcNAc(b1-3)Gal(b1-4)GlcNAc(b1-3)Gal(b1-4)GlcNAc(b1-3)Gal(b1-4)GlcNAc(b1-3)Gal(b1-4)GlcNAc(b1-2)Man(a1-3)[Gal(b1-4)GlcNAc(b1-3)Gal(b1-4)GlcNAc(b1-3)Gal(b1-4)GlcNAc(b1-3)Gal(b1-4)GlcNAc(b1-3)Gal(b1-4)GlcNAc(b1-3)Gal(b1-4)GlcNAc(b1-2)Man(a1-6)]Man(b1-4)GlcNAc(b1-4)GlcNAc
# Procedure, shortened: as §1
# [31] = target: Gal3S(b1-4)Glc
# Procedure, shortened: as §1
# [32] = target: Gal3S(b1-4)GlcNAc
# Procedure, shortened: as §1
# [33] = target: GalNAc(a1-3)GalNAc(b1-3)Gal(a1-4)Gal(b1-4)Glc
# Procedure, shortened: as §1
# [34] = target: GalNAc3S(b1-4)GlcNAc
# Procedure, shortened: as §1
# [35] = target: GlcNAc(a1-4)Gal(b1-4)GlcNAc
# Procedure, shortened: as §1
# [36] = target: GlcNAc(b1-2)[GlcNAc(b1-4)]Man(a1-3)[GlcNAc(b1-4)][GlcNAc(b1-2)[GlcNAc(b1-6)]Man(a1-6)]Man(b1-4)GlcNAc(b1-4)GlcNAc
# Procedure, shortened: as §1
# [37] = target: GlcNAc(b1-2)[GlcNAc(b1-4)]Man(a1-3)[GlcNAc(b1-4)][GlcNAc(b1-2)[GlcNAc(b1-6)]Man(a1-6)]Man(b1-4)GlcNAc(b1-4)[Fuc(a1-6)]GlcNAc
# Procedure, shortened: as §1
# [38] = target: GlcNAc(b1-3)Gal(b1-4)GlcNAc
# Procedure, shortened: as §1
# [39] = target: GlcNAc(b1-3)Gal(b1-4)GlcNAc(b1-3)Gal(b1-4)GlcNAc(b1-2)Man(a1-3)[GlcNAc(b1-3)Gal(b1-4)GlcNAc(b1-3)Gal(b1-4)GlcNAc(b1-2)Man(a1-6)]Man(b1-4)GlcNAc(b1-4)GlcNAc
# Procedure, shortened: as §1
# [40] = target: GlcNAc(b1-3)Gal(b1-4)GlcNAc(b1-3)GalNAc
# Procedure, shortened: as §1
# [41] = target: GlcNAc(b1-3)[GlcNAc(b1-4)][GlcNAc(b1-6)]GlcNAc
# Procedure, shortened: as §1
# [42] = target: GlcNAc(b1-3)[GlcNAc(b1-6)]GalNAc
# Procedure, shortened: as §1
# [43] = target: Neu5Ac(a2-3)Gal(b1-3)GlcNAc(b1-2)Man(a1-3)[GlcNAc(b1-4)][Neu5Ac(a2-3)Gal(b1-3)GlcNAc(b1-2)Man(a1-6)]Man(b1-4)GlcNAc(b1-4)GlcNAc
# Procedure, shortened: as §1
# [44] = target: Neu5Ac(a2-3)Gal(b1-4)GlcNAc(b1-2)Man
# Procedure, shortened: as §1
# [45] = target: Neu5Ac(a2-3)Gal(b1-4)GlcNAc(b1-2)Man(a1-3)[Neu5Ac(a2-3)Gal(b1-4)GlcNAc(b1-2)Man(a1-6)]Man(b1-4)GlcNAc(b1-4)[Fuc(a1-6)]GlcNAc
# Procedure, shortened: as §1
# [46] = target: Neu5Ac(a2-3)Gal(b1-4)GlcNAc(b1-3)Gal(b1-4)GlcNAc(b1-2)Man(a1-3)[Neu5Ac(a2-3)Gal(b1-4)GlcNAc(b1-3)Gal(b1-4)GlcNAc(b1-2)Man(a1-6)]Man(b1-4)GlcNAc(b1-4)GlcNAc
# Procedure, shortened: as §1
# [47] = target: Neu5Ac(a2-3)Gal(b1-4)GlcNAc(b1-6)[Gal(b1-3)]GalNAc
# Procedure, shortened: as §1
# [48] = target: Neu5Ac(a2-3)Gal(b1-4)GlcNAc(b1-6)[Neu5Ac(a2-3)Gal(b1-3)]GalNAc
# Procedure, shortened: as §1
# [49] = target: Neu5Ac(a2-3)Gal(b1-4)[Fuc(a1-3)]GlcNAc(b1-2)Man
# Procedure, shortened: as §1
# [50] = target: Neu5Ac(a2-3)GalNAc(b1-4)GlcNAc
# Procedure, shortened: as §1
# [51] = target: Neu5Ac(a2-6)GlcNAc(b1-4)GlcNAc(b1-4)GlcNAc
# Procedure, shortened: as §1
# [52] = target: Neu5Ac(a2-8)Neu5Ac(a2-8)Neu5Ac
# Procedure, shortened: as §1
# [53] = target: Neu5Ac9Ac(a2-3)Gal(b1-4)GlcNAc
# Procedure, shortened: as §1
binder,measurement,setting,value
GSL-I-B4 (Griffonia simplicifolia) (protein) NFWSDVEDSIIFQGDANTTAGTLQLCKTNQYGTPLQWSAGRALYSDPVQLWDNKTESVASFYTEFTFFLKITGNGPADGLAFFLAPPDSDVKDAGEYLGLFNKSTATQPSKNQVVAVEFDTWTNPNFPEPSYRHIGINVNSIVSVATKRWEDSDIFSGKIATARISYDGSAEILTVVLSYPDGSDYILSHSVDMRQNLPESVRVGISASTGNNQFLTVYILSWRFSSNLQSTSVKAAMEPEITRTVV,glycan array binding signal (z-score),[1],-0.132
same,glycan array binding signal (z-score),[2],-0.131
same,glycan array binding signal (z-score),[3],0.853
same,glycan array binding signal (z-score),[4],1.74
same,glycan array binding signal (z-score),[5],0.077
same,glycan array binding signal (z-score),[6],3.69
same,glycan array binding signal (z-score),[7],-0.12
same,glycan array binding signal (z-score),[8],-0.197
same,glycan array binding signal (z-score),[9],-0.155
same,glycan array binding signal (z-score),[10],5.94
same,glycan array binding signal (z-score),[11],1.98
same,glycan array binding signal (z-score),[12],1.88
same,glycan array binding signal (z-score),[13],2
same,glycan array binding signal (z-score),[14],7.78
same,glycan array binding signal (z-score),[15],6.03
same,glycan array binding signal (z-score),[16],1.71
same,glycan array binding signal (z-score),[17],5.37
same,glycan array binding signal (z-score),[18],1.52
same,glycan array binding signal (z-score),[19],13.8
same,glycan array binding signal (z-score),[20],-0.212
same,glycan array binding signal (z-score),[21],-0.155
same,glycan array binding signal (z-score),[22],-0.171
same,glycan array binding signal (z-score),[23],-0.138
same,glycan array binding signal (z-score),[24],-0.228
same,glycan array binding signal (z-score),[25],-0.187
same,glycan array binding signal (z-score),[26],-0.177
same,glycan array binding signal (z-score),[27],-0.172
same,glycan array binding signal (z-score),[28],-0.15
same,glycan array binding signal (z-score),[29],-0.205
same,glycan array binding signal (z-score),[30],-0.133
same,glycan array binding signal (z-score),[31],-0.151
same,glycan array binding signal (z-score),[32],-0.174
same,glycan array binding signal (z-score),[33],-0.156
same,glycan array binding signal (z-score),[34],-0.159
same,glycan array binding signal (z-score),[35],-0.12
same,glycan array binding signal (z-score),[36],-0.089
same,glycan array binding signal (z-score),[37],-0.062
same,glycan array binding signal (z-score),[38],-0.186
same,glycan array binding signal (z-score),[39],0.066
same,glycan array binding signal (z-score),[40],-0.208
same,glycan array binding signal (z-score),[41],-0.144
same,glycan array binding signal (z-score),[42],-0.161
same,glycan array binding signal (z-score),[43],-0.151
same,glycan array binding signal (z-score),[44],-0.197
same,glycan array binding signal (z-score),[45],-0.214
same,glycan array binding signal (z-score),[46],0.149
same,glycan array binding signal (z-score),[47],-0.23
same,glycan array binding signal (z-score),[48],-0.212
same,glycan array binding signal (z-score),[49],-0.187
same,glycan array binding signal (z-score),[50],-0.157
same,glycan array binding signal (z-score),[51],-0.169
same,glycan array binding signal (z-score),[52],-0.144
same,glycan array binding signal (z-score),[53],-0.134
